MLL AF4-AF9 inh: blocks AF4 peptide binding to human AF9; P42568; AlphaScreen, biotin-AF4 peptide binding to FLAG-AF9; inhibition, % at 10 µM; actives 0.47% (n = 350,000); AID 651704;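 active means every replicate reaching a set inhibition limit, whatever the replicate mean, cut at about 25% in these data; inconclusive means mean inhibition reaches that limit but some replicates miss it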;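 further: 0% = plate neutral control median and 100% = total signal loss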
RAD52 anneal inh: inhibitors of human RAD52 DNA annealing; actives 0.46% (n = 360,000); P43351; inhibition, % at 18.7 µM; recombinant RAD52 DNA annealing, FRET fluorescence;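 active means every replicate showing at least 50% inhibition; inconclusive means mean inhibition at least 50% but not in every replicate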
ERAP1 inh: inhibitors of human ERAP1 aminopeptidase | actives 0.15% (n = 340,000) | inhibition, % at 10.7 µM | recombinant ERAP1, Leu-AMC fluorescence, 60 min;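 active means mean replicate inhibition of at least 30%, or all replicates individually reaching that 30% level; inactive means mean below 30% and not every replicate reaching it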;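 further: 0% = neutral control wells and 100% = L-leucinethiol positive control wells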
Target sequence (Q9NZ08 whole entry, looked up): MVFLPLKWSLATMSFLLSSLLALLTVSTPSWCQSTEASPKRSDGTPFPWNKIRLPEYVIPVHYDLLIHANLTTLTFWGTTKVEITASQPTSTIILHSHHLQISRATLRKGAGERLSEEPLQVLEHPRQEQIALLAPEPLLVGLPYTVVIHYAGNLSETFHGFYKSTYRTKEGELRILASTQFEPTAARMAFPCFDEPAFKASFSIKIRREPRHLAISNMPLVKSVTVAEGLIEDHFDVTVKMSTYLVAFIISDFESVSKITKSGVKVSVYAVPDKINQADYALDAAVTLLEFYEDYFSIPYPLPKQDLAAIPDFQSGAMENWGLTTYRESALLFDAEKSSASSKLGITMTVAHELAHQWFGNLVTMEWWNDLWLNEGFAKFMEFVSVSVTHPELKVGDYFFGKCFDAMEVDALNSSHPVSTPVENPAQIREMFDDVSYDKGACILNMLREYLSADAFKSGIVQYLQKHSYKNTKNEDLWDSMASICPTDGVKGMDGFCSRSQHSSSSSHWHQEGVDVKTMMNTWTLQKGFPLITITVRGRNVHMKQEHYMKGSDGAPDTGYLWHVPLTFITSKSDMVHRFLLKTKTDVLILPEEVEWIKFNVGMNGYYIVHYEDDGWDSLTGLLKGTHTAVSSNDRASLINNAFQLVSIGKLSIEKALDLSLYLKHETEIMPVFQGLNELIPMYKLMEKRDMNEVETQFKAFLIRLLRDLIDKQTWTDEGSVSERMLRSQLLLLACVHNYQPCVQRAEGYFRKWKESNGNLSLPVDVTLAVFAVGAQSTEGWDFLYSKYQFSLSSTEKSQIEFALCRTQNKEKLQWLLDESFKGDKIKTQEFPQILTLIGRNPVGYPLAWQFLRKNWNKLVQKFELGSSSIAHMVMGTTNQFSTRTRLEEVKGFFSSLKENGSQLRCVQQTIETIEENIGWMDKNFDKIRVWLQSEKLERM
FGF22 binding: shifts melting point of recombinant human FGF22 | Q9HCT0 | recombinant FGF22 thermal shift, SYPRO orange fluorescence; percent of sucrose octasulfate shift, DMSO zero | activity (Tm shift, normalised), % at 9.99 µM | actives 1.5% (n = 340,000) | AID 651658;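 active means mean Tm shift, scaled 0 neutral to 100 positive control, at about 1.3% or above, every replicate too, limit read from the data; inconclusive means no clear call, values can overlap the other calls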
DENV2 CPE: DENV2-induced cell death inhibition | DENV2-infected cells, cytopathic effect rescue, plate reader | CPE inhibition, % at 9.99 µM | actives 1.7% (n = 350,000) | AID 651640; in the data active means CPE inhibition above about 20%, passing the limit was not always enough; inconclusive means no clear call, values can overlap the other calls; tested in BHK-21 cells;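 further: 0% = median of neutral control wells and 100% = median of positive control wells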
* = called active by the depositor; u = inconclusive; x = not tested or not shown. A selection: hits, their analogues and other compounds. The true share with any hit is near 4%.

SMILES | MLL AF4-AF9 inh | RAD52 anneal inh | ERAP1 inh | FGF22 binding | DENV2 CPE
COc1ccc(-c2ccc([C@H]3[C@H]4CN(S(=O)(=O)c5cccs5)CCCCN4[C@H]3CO)cc2)cc1 | -4.2 | -11.4 | 1.4 | 0.1 | -10.3
CCN1C(=O)N[C@@H](CCc2ccccc2)[C@H](C(=O)OC)[C@H]1C | -0.5 | -1.5 | x | 0.1 | -0.8
C[C@H](CO)N1C[C@H](C)[C@H](CN(C)S(=O)(=O)c2ccc(Cl)cc2)Oc2ccc(NC(=O)Nc3ccc4c(c3)OCO4)cc2C1=O | 3.5 | -3.9 | -0.4 | 0.6 | 29.2*
Fc1ccc(-c2nc3ccc(Br)cn3c2Cc2ccccc2C(F)(F)F)cc1 | -2.2 | -67.8 | 3.0 | 0.5 | 5.0
Cc1ccccc1S(=O)(=O)NC(=O)C1(C)CCN1C(=O)CC(c1ccccc1)c1ccccc1 (centres undefined) | 0.5 | -11.5 | -1.3 | 0.3 | 38.4*
C[C@@H]1CCCCO[C@H](CN(C)S(=O)(=O)c2ccc(Cl)cc2)[C@@H](C)CN([C@H](C)CO)C(=O)c2cc(NS(=O)(=O)c3cccs3)ccc2O1 | -1.9 | 11.6 | -0.1 | 0.1 | -5.8
CO[C@@H]1CN(C)C(=O)c2ccc(NC(=O)c3ccc(F)cc3)cc2OC[C@@H](C)NC[C@@H]1C | -2.9 | -8.1 | 0.5 | x | -1.9
CCCCCCCCSC1=CC(=O)C(OC)=C(OC)C1=O | 13.0 | -10.2 | -3.7 | -0.5 | 70.6*
CCc1ccc(NC(=O)N(CCCN2CCOCC2)Cc2cccs2)cc1 | -7.1 | -2.1 | -3.0 | -0.2 | 34.4*
C[C@@H]1CCCCO[C@@H](CN(C)C(=O)c2ccccc2)[C@H](C)CN([C@H](C)CO)C(=O)c2cc(NC(=O)C3CCCCC3)ccc2O1 | 0.6 | -3.8 | -0.4 | -0.2 | 2.1
COc1ccc(CN(C)C[C@H]2OCCCC[C@@H](C)Oc3ccc(NS(=O)(=O)c4ccccc4)cc3C(=O)N([C@@H](C)CO)C[C@H]2C)cc1 | 2.4 | 25.5 | -2.8 | 0.1 | 33.8*
CN(CC(=O)Nc1c(Cl)cccc1Cl)C(=O)c1ccc(NS(=O)(=O)c2ccc3[nH]c(=O)[nH]c3c2)cc1 | -1.8 | -23.2 | -0.1 | 0.0 | 40.4*
O=C(O)c1cc(NN=C2c3ccccc3-c3ccccc32)ccc1Cl | -1.2 | -24.8 | 30.7* | 0.4 | 4.7
CCc1cc2c(SCC#N)ncnc2s1 | -2.0 | -32.5 | -2.6 | 43.0* | -2.6
CCN1CCN(C2=C(NS(=O)(=O)c3ccc(Br)cc3)C(=O)c3ccccc3C2=O)CC1 | 14.0 | -3.4 | 3.3 | -0.4 | -3.3
C[C@@H]1CCCCO[C@@H](CN(C)S(=O)(=O)c2ccc(Cl)cc2)[C@@H](C)CN([C@@H](C)CO)C(=O)c2cc(NC(=O)Nc3ccc(F)cc3)ccc2O1 | -2.7 | 16.8 | -0.9 | 0.2 | 28.8*
Cc1nnc(SCC2=C(C(=O)O)N3C(=O)C(NC(=O)Cn4nc(C(F)F)c(Cl)c4C)C3SC2)s1 (centres undefined) | -8.0 | -21.3 | 1.6 | 43.0* | 3.0
CN(C)S(=O)(=O)c1cccc(NC(=O)c2cccc(S(=O)(=O)N3CCCCCC3)c2)c1 | -0.6 | -8.9 | 3.5 | -0.3 | -3.8
CC(=O)N[C@H]1CC[C@H](CCNC(=O)Nc2ccc(C(F)(F)F)cc2)O[C@H]1CO | 12.4 | 7.8 | 0.5 | -0.2 | 3.6
COc1ccc(NS(=O)(=O)c2cc(NC(=O)c3cc(=O)c4ccccc4o3)ccc2OC)cc1 | -2.0 | -3.6 | 1.3 | 43.4* | 2.4
CCOc1ccc(CCN2C(=S)N([C@@H](Cc3ccc(O)cc3)CN3CCC[C@@H]3CN3C(=S)NC[C@@H]3CC(C)C)C[C@@H]2CC(C)C)cc1 | 3.9 | -3.9 | 4.4 | 0.1 | 21.9*
COc1ccc(/C=N/N2CCN(Cc3ccccc3)CC2)cc1 | 6.3 | 5.3 | -2.4 | 0.0 | u
COc1ccccc1N1CCN(Cc2cnc3ccc(Cl)cn23)CC1 | -0.1 | 2.2 | -1.2 | -0.2 | 32.0*
CC(C)NS(=O)(=O)c1ccc(OCC(=O)Nc2cccc(F)c2)cc1 | 0.7 | -3.8 | -1.8 | 43.3* | -7.0
CN(CCn1ccnc1)Cc1cn(-c2ccccc2)nc1-c1ccc2c(c1)OCO2 | 2.5 | -2.3 | 1.3 | 0.0 | 3.7
SMILES | MLL AF4-AF9 inh | RAD52 anneal inh | ERAP1 inh | FGF22 binding | DENV2 CPE
Cc1ccc2cccc(S(=O)(=O)N3CCCc4ccccc43)c2n1 | -10.5 | 4.7 | 0.8 | 43.1* | 5.8
COC1OC2COC(c3ccccc3)OC2C(NC(C)=O)C1OC(C)=O (centres undefined) | -4.4 | -3.7 | 1.5 | 45.1* | -4.9
Cc1ccc(S(=O)(=O)N[C@@H]2CC[C@@H](CCNC(=O)C3CC3)O[C@@H]2CO)cc1 | -1.6 | 17.1 | -2.4 | 0.0 | u
COC(=O)CSc1nc(C)c(C)c(C)c1C(N)=O | -1.0 | -15.0 | -9.8 | 43.2* | x
Cc1cc(C)n(-c2cccc(C(=O)O)c2)n1 | -0.7 | -30.2 | -0.6 | 44.4* | -6.0
O=C(C1CCC1)N1[C@@H](CO)[C@@H](c2ccccc2)C12CN(Cc1ccccc1)C2 | 0.1 | -93.0 | -13.0 | -0.1 | -4.4
C[C@@H]1CN([C@H](C)CO)C(=O)c2cc(NS(=O)(=O)c3ccc(Cl)cc3)ccc2O[C@@H]1CN(C)Cc1ccc(Cl)c(Cl)c1 | 0.6 | -5.2 | -2.0 | -0.1 | -2.3
C[C@H](CO)N1C[C@H](C)[C@@H](CN(C)S(=O)(=O)c2ccc(F)cc2)OCCCC[C@H](C)Oc2ccc(NS(=O)(=O)c3cn(C)cn3)cc2C1=O | -6.6 | 8.3 | -4.9 | -0.5 | -10.5
O=C(NC(=S)NCCCN1CCOCC1)c1ccc([N+](=O)[O-])cc1 | -0.2 | -8.5 | -3.4 | 43.3* | 6.0
COc1cc(C(=O)N/C(=C\c2cn(S(=O)(=O)N(C)C)c3ccccc23)C(=O)NCCCO)cc(OC)c1OC | -3.8 | -13.9 | -2.7 | 43.5* | -3.5
COc1ccc2c3c(n(C)c2c1)[C@H](CO)N(CC1CC1)CC31CN(C(=O)Nc2ccccc2)C1 | x | -8.5 | x | 0.0 | 22.7*
COCCNc1ncnc2c1ncn2[C@H]1CN(Cc2ccc(-c3ccccc3)cc2)C[C@@H](CO)O1 | 6.1 | -10.4 | 0.0 | -0.4 | -9.5
COCC(=O)N1CC2(C1)CN(C(=O)NC1CCCC1)[C@H](CO)c1c2c2ccc(OC)cc2n1C | -1.1 | 10.7 | 0.0 | x | 68.5*
CCC(=O)N1[C@H](CO)[C@H](c2ccccc2)C12CN(Cc1nccs1)C2 | 0.2 | -10.3 | 0.2 | 0.0 | -14.1
CC(C)CC#Cc1ccc2c(c1)O[C@@H](CN(C)C(=O)Nc1ccccc1)[C@H](C)CN([C@@H](C)CO)S2(=O)=O | 2.0 | 21.9 | -4.3 | -0.4 | 19.8
COc1ccc2c3c(n(C)c2c1)[C@H](CO)N(C(=O)CN(C)C)CC31CN(Cc2cccnc2)C1 | 18.7 | x | x | x | -9.6
C[C@H]1CN([C@@H](C)CO)C(=O)c2cc(NC(=O)Cc3ccccc3)ccc2O[C@H]1CN(C)C(=O)NC1CCCCC1 | -1.6 | 10.5 | -0.1 | -0.4 | -7.3
C[C@@H]1CCCCO[C@H](CN(C)C(=O)c2ccncc2)[C@@H](C)CN([C@@H](C)CO)C(=O)c2cc(NC(=O)NC3CCCCC3)ccc2O1 | x | x | x | -0.5 | 1.1

Bioassay records from PubChem.
